Bioassay records from PubChem.
The full list was thinned out, with hits kept by preference.
NSD2 block: NSD2 (human) methyltransferase inhibition; hit rate 0.07% among 44,000; inhibition, % at 12.5 µM; NSD2-SET H3K36me1 DELFIA fluorescence, biochemical; AID 624260; O96028; in the data active means inhibition above about 54%, passing the limit was not always enough;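 further: inhibitors reduce the monomethyl H3K36 fluorescence signal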
Starred values were filed as active, the others as inactive.

SMILES	NSD2 block
COc1cc([C@H]2OC[C@H]3[C@@H]2CO[C@H]3c2ccc(OC)c(OC)c2)ccc1O	-1
O=C(CCCCCC/C=C/c1ccc2c(c1)OCO2)N1CCCCC1	2
Oc1ccc2c(c1O)OCC1c3cc4c(cc3OC21)OCO4 (configuration not stated)	4
COC(=O)CCCCCCC(=O)N/N=C/c1ccc(OCCCN(C)C)cc1	2
CC(C)(C)C1CCc2nc(N)c3c(=O)oc4ccccc4c3c2C1 (configuration not stated)	4
O=C(NO)c1cccc(C(=O)N/N=C/c2ccc(O)c3ccccc23)c1	-1
COc1ccc(N(CC(=O)O)S(C)(=O)=O)cc1	3
COC(=O)c1cc(NC2c3ccccc3C(=O)N2c2ccccn2)cc(C(=O)OC)c1 (configuration not stated)	-2
O=C1C(Cl)=C(NCCN2CCOCC2)C(=O)c2ncccc21	90*
CCN(C(=O)C(C)Oc1ccccc1)c1ccccc1C (configuration not stated)	-4
CC#CC#C/C=C1\C=CC2(OC=CC2OC(=O)C=C(C)C)O1 (configuration not stated)	-6
C=C1C[C@@]23CCC4[C@](C)(C(=O)O)CCC[C@@]4(C)[C@]2(O)CCC1C3 (some centres not stated)	-1
CC1(C)CC[C@]2(C(=O)O)CC[C@]3(C)C(=CCC4[C@@]5(C)C[C@@H](O)[C@H](O)[C@](C)(CO)C5CC[C@]43C)[C@@H]2[C@@H]1O (some centres not stated)	2
CC(C)CC(=O)c1c(O)cc(O)cc1OC1OC(COC(=O)c2cc(O)c(O)c(O)c2)C(O)C(O)C1O (configuration not stated)	52*
C=C1[C@@H]2CC[C@H]3[C@]4(C)C[C@H](O)C[C@@H](C(=O)OC)[C@H]4CC[C@]3(C2)[C@H]1O	-7
C[C@@H]1O[C@@H](OC[C@H]2O[C@@H](c3c(O)cc4oc(-c5ccc(O)c(O)c5)cc(=O)c4c3O)[C@H](O)[C@@H](O)[C@@H]2O)[C@H](O)[C@H](O)[C@H]1O	7
C[C@@H]1O[C@@H](O[C@@H]2[C@@H](O)[C@H](Oc3c(-c4ccc(O)cc4)oc4cc(O)cc(O)c4c3=O)O[C@H](CO)[C@H]2O)[C@H](O)[C@H](O)[C@H]1O	37
CCCCC/C=C\C/C=C\CCCCCCCC(=O)OC(CO)CO	-9
Cc1ccc(S(=O)(=O)c2nc(-c3ccccc3)oc2NCCN2CCOCC2)cc1	4
Cc1ccc(NCc2ccc(C(=O)Nc3ccccc3)cc2)cc1C	4
COc1c(O)c(C(=O)CCc2ccccc2)c(OC)c(OC)c1OC	19
COC(=O)c1ccc(C2C(Oc3ccc(OC)cc3)C(=O)N2Cc2ccc(F)cc2)cc1 (configuration not stated)	12
O=C(CCCCCC(=O)N/N=C/c1cccc(Br)c1)NO	6
COc1cc(C(=O)OCC2(O)COC(OCC3OC(Oc4c(OC)cc(CO)cc4OC)C(O)C(O)C3O)C2O)cc(OC)c1O (configuration not stated)	20
CC1=Nc2ccc(C)cc2/C1=C\c1c(N)n2nc(S(=O)(=O)CC(C)C)sc2nc1=O	-7
SMILES	NSD2 block
COc1cc(/C=C/C=N/NC(=O)CCCCCCC(=O)Nc2ccccc2O)ccc1O	-4
CC(C)(C)c1cc(C(=O)CSc2nc3ccccc3[nH]2)cc(C(C)(C)C)c1O	2
O=C(CCCCCC(=O)Nc1ccccc1O)N/N=C/[C@H](O)[C@@H](O)[C@H](O)CO	3
COc1ccc(C2Oc3c(OC)cc(CCCO)cc3C2CO)cc1OC1OC(CO)C(O)C(O)C1O (configuration not stated)	11
O=S(=O)(c1ccc(Cl)cc1)N1CCN(CC(O)COc2ccc3ccccc3c2)CC1 (configuration not stated)	-2
O=C(CCCCCC(=O)Nc1ccccc1O)N/N=C/C1=CCCCC1	-1
C=C(C)C(O)C(O)c1c(OC)ccc2ccc(=O)oc12 (configuration not stated)	3
CN1CCN(c2ccc(CNS(=O)(=O)c3cccc4nonc34)cc2)CC1	2
COc1ccc(NC(=O)C(C)Oc2ccccc2)cc1NC(=O)c1ccco1 (configuration not stated)	4
COc1ccc(C(=O)Nc2cccc(N=[N+]=[N-])c2)cc1	-4
O=C(CCc1ccc(O)cc1)c1ccc(O[C@@H]2O[C@H](CO)[C@H](O)[C@H](O)[C@H]2O)cc1O	15
CCC1(CC)Cc2ccccc2-c2[nH]c(=S)n(Cc3ccccc3)c(=O)c21	-3
O=C(NN=C1CCCCCC1)c1ccccc1O	4
c1ccc2c(c1)CCCc1cc(NCCN3CCOCC3)nnc1-2	3
COc1ccc([C@@]2(O)c3c(ccc(/C=C/C4(C)CCC(C)(C)CO4)c3O)NC(=O)[C@@H]2OC)cc1 (some centres not stated)	-7
COC(=O)CCCCCCC(=O)N/N=C/c1ccc(NC(=O)OC(C)(C)C)cc1	0
O=C(NCCSc1c(-c2ccc(Br)cc2)[nH]c2ccccc12)c1ccncc1	-4
Cc1cc(-c2ccc(N=Nc3cc(S(=O)(=O)O)c4ccccc4c3N)c(C)c2)ccc1N=Nc1cc(S(=O)(=O)O)c2ccccc2c1N	92*
CC1(CO)CC(O)CC2(C)C3=C(CCC12)C(=O)OC3 (configuration not stated)	9
CCCCN(CCCC)c1ccc(/C=N/NC(=O)CCCCCCC(=O)OC)cc1	13
